Screening data as filed in PubChem BioAssay.
PLK1 kinase inh – blocks human PLK1 kinase activity; recombinant PLK1 kinase, TR-FRET peptide phosphorylation; P53350; hit rate 0.53% among 97,000; inhibition, % at 10 µM; AID 619;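 active = inhibition of 50% or more in the single-concentration screen; inactive = inhibition below 50%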
CYP2C19 act – increases human CYP2C19 enzyme activity; P33261; recombinant CYP2C19, luciferin-H EGE luminescence; hits give high values; 0 = fully inhibited enzyme, 1 = untreated enzyme; activation factor at 5 µM; 96,000 tested, under 10 active; AID 1025;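 active = activation factor of at least 2 at 5 µM in the primary screen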
PLK1 PBD inh – Plk1 (human) PBD binding inhibition | P53350 | Plk1 PBD phosphopeptide binding, fluorescence polarization | inhibition, %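 (tested at about 20 µM)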 | hit rate 0.13% among 97,000 | AID 693; in the data active = inhibition above about 34%, passing the limit was not always enough
CYP2C19 inhib – human CYP2C19 inhibition; inhibition, % at 5 µM; AID 778; P33261; CYP2C19 Supersomes, luciferin-H EGE luminescence, 30 min; hit rate 21% among 96,000;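 active = CYP2C19 inhibition above a set limit at 5 µM in the primary screen, cut at about 50% in these data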
CYP2C9 inh – inhibitors of human CYP2C9; CYP2C9 Supersomes, luciferin-H conversion, luminescence; inhibition, % at 5 µM; hit rate 20% among 96,000; AID 777;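 active = blocking of liver enzyme CYP2C9 beyond about 50% at 5 µM, limit read from the data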
Target sequence (P11712 whole entry, looked up): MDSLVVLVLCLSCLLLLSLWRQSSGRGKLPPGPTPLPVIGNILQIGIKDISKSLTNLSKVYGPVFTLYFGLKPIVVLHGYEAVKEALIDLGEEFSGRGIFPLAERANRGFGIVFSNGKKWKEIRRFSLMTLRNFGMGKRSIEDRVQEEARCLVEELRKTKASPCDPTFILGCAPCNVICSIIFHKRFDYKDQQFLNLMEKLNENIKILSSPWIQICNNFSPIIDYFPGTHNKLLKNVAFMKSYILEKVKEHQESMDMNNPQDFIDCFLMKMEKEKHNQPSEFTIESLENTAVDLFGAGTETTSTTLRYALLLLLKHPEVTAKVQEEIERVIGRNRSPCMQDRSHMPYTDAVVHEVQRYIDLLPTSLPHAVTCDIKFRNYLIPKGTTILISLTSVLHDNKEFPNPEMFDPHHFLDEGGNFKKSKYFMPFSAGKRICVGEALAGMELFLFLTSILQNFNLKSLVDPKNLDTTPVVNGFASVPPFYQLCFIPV
CYP2C9 act – activators of human CYP2C9; recombinant CYP2C9, luciferin-H conversion, luminescence; hits give high values; factor 1 = untreated enzyme, 0 = blocked; activation factor at 5 µM; hit rate 1.4% among 96,000; AID 1024;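 active = activation factor of 2 or more for CYP2C9 at a 5 µM dose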
Large screens that a line does not name were inactive. Sampled rows, rich in hits. Any-hit rate of the full collection: about 28%.

O=C(C1COc2ccccc2O1)N1CCN(c2ccc(F)cc2)CC1 (stereo not drawn)	CYP2C19 inhib 86, CYP2C9 inh 75
COc1ccc(OC)c(C2=NOC(C(=O)NCc3ccco3)C2)c1 (stereo not drawn)	CYP2C9 act 3.1
CC(O)c1n(C)c(Cl)c[n+]1C (stereo not drawn)	none
COc1ccc(OC)c(NC(=O)CCN2CCN(c3ccccc3)CC2)c1	none (no result: PLK1 kinase inh, PLK1 PBD inh)
C/C(=N\N1CCN(C2c3ccccc3-c3ccccc32)CC1)c1cccnc1	CYP2C19 inhib 66, CYP2C9 inh 73
CC(=O)Nc1ccc(S(=O)(=O)NC(=O)C23CC4CC(CC(C4)C2)C3)cc1	none
FCCCOc1ccc(-c2nccc(-c3ccc(Cl)cc3)n2)cc1	none
CCn1c(=O)n(CC)c2cc(S(=O)(=O)Nc3ccccc3C)c(C)cc21	CYP2C19 inhib 72, CYP2C9 inh 76
S=C(NCc1cccnc1)Nc1ccc(Cl)c(Cl)c1	CYP2C19 inhib 91.5, CYP2C9 inh 97.9
Cc1ccc(C(=O)N2CCN(c3ccc([N+](=O)[O-])c(NCc4ccco4)c3)CC2)cc1	CYP2C9 inh 74
COc1ccc(/C=N/NC(=O)C(Cc2c[nH]c3ccccc23)NC(=O)OCC(C)C)cc1[N+](=O)[O-] (stereo not drawn)	none
COc1ccc(-c2ccnc(-c3ccc(OCCCF)cc3)n2)cc1	CYP2C9 inh 51.2
O=C(O)C1C2CCC(C2)C1C(=O)NCCCn1ccnc1 (stereo not drawn)	CYP2C19 inhib 79, CYP2C9 inh 52 (no result: PLK1 kinase inh, PLK1 PBD inh)
O=C(NCCN1CCN(c2cccc(Cl)c2)CC1)C1CCCN(S(=O)(=O)c2cnc[nH]2)C1 (stereo not drawn)	none
Cc1ccc(-c2cc(C(=O)N/N=C/c3c(C)nn(C)c3C)c3ccccc3n2)cc1C	CYP2C19 inhib 81, CYP2C9 inh 97
CC1=C(C(=O)Nc2ccccc2)C(c2ccncc2)C(C#N)=C(SCC(=O)Nc2ccccc2)N1 (stereo not drawn)	CYP2C19 inhib 84, CYP2C9 inh 80
Cc1ccc(C(=O)COC(=O)CCC(=O)Nc2cccc(Cl)c2)cc1[N+](=O)[O-]	none
COCc1cc(Sc2ccc(Cl)cc2)nc(-c2ccccc2)n1	none
CC(C)N1CC(C(=O)O)CC1=O (stereo not drawn)	none
COc1cc2c(cc1OC)CN(C(C)C(=O)Nc1ccc(NC(C)=O)cc1)CC2 (stereo not drawn)	none
CS(=O)(=O)N(CC(=O)Nc1ccc2c(c1)OCO2)Cc1ccc(Cl)cc1	CYP2C19 inhib 84.4, CYP2C9 inh 77.4
COc1cc(-c2nc(-c3cccc(C)c3)no2)cc(OC)c1OC	none (no result: CYP2C19 act, CYP2C19 inhib, CYP2C9 inh, CYP2C9 act)
COc1ccc(C(=O)C2CCCCC2=O)cc1 (stereo not drawn)	none
Cc1cccc(-n2c(SCC(=O)Nc3nnc(C)s3)nnc2-c2ccoc2C)c1	none
CC(Sc1nc(N2CCOCC2)nc(N2CCOCC2)n1)C(=O)Nc1ccccc1 (stereo not drawn)	CYP2C9 inh 79 (no result: PLK1 kinase inh, PLK1 PBD inh)
Cc1cc(NC(=O)CSc2nnc(Cc3ccccc3)o2)no1	none
O=C(Nc1ccc(N2CCN(C(=O)c3ccco3)CC2)cc1)C(c1ccccc1)c1ccccc1	CYP2C19 inhib 86, CYP2C9 inh 61
COc1cc(OC)c(OC)cc1CNCCNC(=O)c1nonc1N	none
CCNC(=O)Nc1cc2nc(C)n(Cc3ccc(Br)cc3)c2nc1C	CYP2C19 inhib 80
Cc1cccc(OCC(=O)Nc2ccc(N3CCN(C(=O)c4ccco4)CC3)cc2)c1	CYP2C19 inhib 66
CCC(=O)N(Cc1cc2cc(C)c(C)cc2[nH]c1=O)C1CCCCC1	CYP2C19 inhib 81, CYP2C9 inh 69
COCCn1c(SCC(=O)N2CCCc3ccccc32)nnc1-c1ccco1	none
COc1cc2cc(CN(C(=O)NC3CCCCC3)C3CCCC3)c(=O)[nH]c2cc1OC	none
CCS(=O)(=O)N1CCC(C(=O)N2CCc3ccccc3C2)CC1	CYP2C19 inhib 60
O=C(/C(=C/O)N=Nc1ccccc1)c1ccncc1	CYP2C19 inhib 96, CYP2C9 inh 68
Cc1ccc(NC(=S)N2CCN(C3CCCCC3)CC2)cc1	none
N#Cc1c(NC(=O)c2ccncc2)sc2c1CCC2	CYP2C19 inhib 73.1, CYP2C9 inh 53.3
COc1ccccc1-c1nnc(NC(=O)OCC(C)C)s1	CYP2C9 act 2.4
CC(C)CNC(=S)NNC(=O)c1ccco1	none (no result: CYP2C19 act, CYP2C19 inhib, CYP2C9 inh, CYP2C9 act)
CCOC(=O)c1c(-c2ccc(C)s2)csc1NC(=O)c1ccco1	none (no result: PLK1 kinase inh, PLK1 PBD inh)
CCOc1ccc(NS(=O)(=O)c2ccc(SC)cc2)cc1	none (no result: CYP2C19 act, CYP2C19 inhib, CYP2C9 inh, CYP2C9 act)
CCOC(=O)N1CCN(C(=O)Nc2sc3nc4n(c(=O)c3c2C)CCC(C)CC4)CC1 (stereo not drawn)	none
O=C(CNc1ccc(Br)cc1)c1ccccc1	CYP2C19 inhib 77
Cc1noc(C)c1CSc1cc(C)c2ccccc2n1	CYP2C19 inhib 86, CYP2C9 inh 55
CCOC(=O)c1c(C)oc(/N=C/c2ccccc2O)c1C#N	none
COC(=O)c1ccc(-c2nc(-c3cccs3)no2)cc1	CYP2C19 inhib 90.7
COC(=O)CSc1nnc(CCc2nc3ccccc3[nH]2)n1C	none (no result: CYP2C19 act, CYP2C19 inhib, CYP2C9 inh, CYP2C9 act)
COc1cccc(CNc2ccc(S(N)(=O)=O)cc2)c1OC	none
COc1cccc(C2=NOC(C(=O)NCc3cccs3)C2)c1 (stereo not drawn)	CYP2C19 inhib 53.9, CYP2C9 inh 68.1
CCCOc1cccc(C(=O)N(Cc2cccs2)C2CCS(=O)(=O)C2)c1 (stereo not drawn)	none
CC(C)P(=O)(Cc1cccc(C#N)c1)C(C)C	none
COc1cccc(NC(=O)COC(=O)c2nc3nccc(C)n3n2)c1	none
O=C(c1ccccc1Cl)N1CCc2ccccc2C1	none (no result: CYP2C19 act, CYP2C19 inhib, CYP2C9 inh, CYP2C9 act)
N=C1C(c2ccccc2)=C(O)C2CCc3ccccc3N12 (stereo not drawn)	none (no result: PLK1 kinase inh, PLK1 PBD inh)
C/C(=N/NC(=O)c1ccccn1)c1ccco1	CYP2C19 inhib 57
COc1ccccc1-c1nc(C#N)c(NCc2ccc(F)cc2)o1	CYP2C19 inhib 76, CYP2C9 inh 60
Cc1noc(C)c1CSc1nnc2c(C)cc3ccccc3n12	none (no result: CYP2C19 act, CYP2C19 inhib, CYP2C9 inh, CYP2C9 act)
CC1=C(C#N)C(c2cccnc2)C2=C(CC(C)(C)CC2=O)N1 (stereo not drawn)	none (no result: PLK1 kinase inh, PLK1 PBD inh)
O=S(=O)(NC1c2cccc3cccc(c23)C1N1CCN(CCO)CC1)c1ccccc1 (stereo not drawn)	none
COc1ccc(S(=O)(=O)N2CCN(CCC(=O)Nc3ccccc3F)CC2)cc1	CYP2C19 inhib 87, CYP2C9 inh 94
CC(C)OP(=O)(c1ccc(N(C)C)cc1)C(O)c1ccccc1 (stereo not drawn)	none
COc1ccc(OC)c(N=CC2=C(O)CC(C)(C)CC2=O)c1	none
O=C(Cn1cc(C(=O)COc2ccccc2)c2ccccc21)NCc1ccco1	CYP2C9 inh 78.0
Cc1nc(SCC(=O)OCc2ccccc2)c(C#N)c(-c2ccccc2)c1C(=O)Nc1ccccc1	CYP2C9 inh 59
COC(=O)c1c(C)n(-c2ccc(OC)cc2)c2ccc(O)cc12	CYP2C19 inhib 79, CYP2C9 inh 67
